Screening results as filed in PubChem.
The list is not random: actives were taken first. Their share in the collection is about 18%.
TDP1 block: blocks human tyrosyl-DNA phosphodiesterase 1. hit rate 0.28% among 350,000. Q9NUW8. Potency, µM (highest dose often 130 µM), hits mostly inhibitors. recombinant TDP1, AlphaScreen DNA substrate cleavage; note: nearly all actives have a fitted effect of over 40% in size
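E. coli-derived human Tdp1, 1 nM final. Cpd preinc 15 min RT; substrate 15 nM final, 5 min RT; AS bead mix 10 ug/ml final, 10 min RT. Signal loss = tyrosine-FITC cleavage. No-enzyme wells = max signal.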
DT40 TDP1 CPT: DT40-hTDP1 cell growth loss with CPT; chicken DT40 Tdp1-/-;hTDP1 cells + 20 nM CPT, ATP luminescence, 48 h; Potency, µM (titrated, usually from 46.2 µM), hits mostly inhibitors; hit rate 12% among 420,000; AID 686979; note: nearly all actives have a fitted effect of over 55% in size
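Chicken DT40 Tdp1-/- cells complemented with human TDP1, 400 cells/well, exposed to compounds plus 20 nM camptothecin for at least 48 h at 37 C; viability read as ATP content by CellTiter-Glo luminescence.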
CtBP-E1A inh: inhibitors of CtBP/E1A interaction; AlphaScreen GST-E1A/His-CtBP binding, 1536-well; stronger effect = lower value; activity change, % (test concentration not listed); hit rate 0.49% among 340,000; in the data active = activity change below about -65%; inconclusive = mostly about -30% to -63%
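Steps: dispense buffer (Tris pH 8.0, NaCl 300 mM, TCEP 1 mM, BSA, Tween 20); add 5X protein mix (GST-E1A, His-CtBP, 125 nM each); pin 23 nL compound; 2 h at 37 °C, dark; add 5X beads (50 ug/mL); 1 h; read.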
Six1-Eya2 blk: blocks human Six1 binding to Eya2; activity change, % (concentration not given with the values); Q15475+O00167; hit rate 0.56% among 360,000; AlphaScreen GST-Six1/His-Eya2 binding, biochemical; stronger effect = lower value; AID 651725; in the data active = activity change below about -65%; inconclusive = mostly about -30% to -63%
Target sequence (O00167 whole entry, looked up): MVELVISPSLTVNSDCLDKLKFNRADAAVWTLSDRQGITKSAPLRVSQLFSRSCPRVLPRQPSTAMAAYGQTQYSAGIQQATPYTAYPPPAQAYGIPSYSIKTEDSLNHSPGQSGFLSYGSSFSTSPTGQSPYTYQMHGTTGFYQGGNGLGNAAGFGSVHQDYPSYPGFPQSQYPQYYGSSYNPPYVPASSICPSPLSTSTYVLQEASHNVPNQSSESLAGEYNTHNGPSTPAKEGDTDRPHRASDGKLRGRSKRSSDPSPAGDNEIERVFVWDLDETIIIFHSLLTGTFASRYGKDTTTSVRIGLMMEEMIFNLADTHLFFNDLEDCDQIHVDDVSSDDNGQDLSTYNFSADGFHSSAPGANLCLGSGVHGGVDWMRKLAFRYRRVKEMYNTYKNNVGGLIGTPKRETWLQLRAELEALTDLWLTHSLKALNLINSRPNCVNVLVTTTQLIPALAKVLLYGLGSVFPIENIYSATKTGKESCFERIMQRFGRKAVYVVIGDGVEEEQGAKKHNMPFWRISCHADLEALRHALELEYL
Target sequence (Q15475 whole entry, looked up): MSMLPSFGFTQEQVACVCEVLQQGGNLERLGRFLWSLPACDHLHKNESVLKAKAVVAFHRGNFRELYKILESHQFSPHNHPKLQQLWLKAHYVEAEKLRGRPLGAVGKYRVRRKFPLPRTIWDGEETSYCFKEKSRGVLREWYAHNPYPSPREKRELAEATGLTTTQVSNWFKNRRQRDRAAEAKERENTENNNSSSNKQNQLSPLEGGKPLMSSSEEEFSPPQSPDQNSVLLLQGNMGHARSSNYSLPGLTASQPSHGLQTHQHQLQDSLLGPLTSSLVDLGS
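GST-Six1 + His-Eya2 (5X stock: 250/500 nM); Tris pH 8.0, 300 mM NaCl, 0.05% BSA, 0.02% Tween 20; GSH donor/Ni acceptor beads; 1 h 37 °C dark; AlphaScreen readout.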
IL-1B inflam inh: blocks inflammasome-driven IL-1 beta release; THP-1 LPS/ATP IL-1B secretion, AlphaLISA, 16 h; stronger effect = lower value; AID 743279; hit rate 4.7% among 360,000; activity change, % at 57.5 µM; in the data active = activity change below about -50%; inconclusive = mostly about -30% to -49%
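Secreted IL-1B measured by AlphaLISA bead assay after 16 h compound exposure of THP-1 cells; compounds (final up to 57.5 uM) added 1 h before LPS (250 ng/mL) and ATP (1.25 mM) stimulation; lower signal means less secretion.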
TDP1 cell noCPT: qHTS for Inhibitors of human tyrosyl-DNA phosphodiesterase 1 (TDP1): qHTS in cells in absence of CPT. AID 686978, 2013. Potency, µM (top dose mostly 46.2 µM), usual class: inhibitors. hit rate 15% among 420,000. DT40 Tdp1-/- hTDP1 cells, no CPT, ATP luminescence, 48 h; note: nearly all actives have a fitted effect of over 55% in size
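Stably hTDP1-transfected Tdp1-null chicken DT40 cells were treated with library compounds minus camptothecin and grown for at least 48 hr at 37 °C, after which cellular ATP was quantified by luminescence.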
Numbers stand for hits; n = inactive; u = inconclusive; x = no result shown. Unless noted, calls come from the whole dose curve; as a rule, active = well fitted curve in the direction sought with a large enough effect; inconclusive = small, poorly fitted or top-dose-only effect, or another doubt; inactive = no such curve, though single readings can be large; an effect the other way counts as inactive or inconclusive.

SMILES | TDP1 block | DT40 TDP1 CPT | CtBP-E1A inh | Six1-Eya2 blk | IL-1B inflam inh | TDP1 cell noCPT
COc1ccc(-c2ccc(C(=O)NCc3ccc(F)c(F)c3)c3occc23)c(C)c1 | x | u | n | n | -59 | u
CN(Cc1ccccc1)S(=O)(=O)c1ccc(Cl)c(C(=O)N2CCC2)c1 | n | u | n | n | n | u
COc1ccc(N(C(=O)c2ccc(Br)o2)C2C=CS(=O)(=O)C2)c(OC)c1 (stereo not drawn) | n | u | x | n | n | 18µM
Cc1nnc(N2CCN(C(=O)Nc3cc(F)ccc3F)CC2)c2nn(-c3ccc(Cl)cc3)c(C)c12 | n | 20.6µM | x | x | x | 20.6µM
Fc1ccccc1C1c2cccn2CCN1C(=S)Nc1ccc(Br)cc1 (stereo not drawn) | n | 20.6µM | n | n | -85.7 | u
C/C(CCc1oc2c(Br)cc(Br)cc2c1-c1ccc(C)o1)=N\O | n | 16µM | n | n | n | 18µM
CCOc1ccc(-c2nc3c(C#N)c[nH]n3c2NC2CCCC2)cc1 | n | 10µM | x | x | x | 16µM
O=C(Nc1ccc2c(c1)OCCO2)C(CCc1ccccc1)N1CCN(c2ccc(F)cc2)CC1 (stereo not drawn) | x | u | n | n | n | u
CC(C)C1C(=O)N(Cc2cn(CCC3OCCO3)nn2)CCS(=O)(=O)N1Cc1ccc(-c2ccc(Cl)c(Cl)c2)cc1 (stereo not drawn) | x | 2.1µM | n | n | n | 0.92µM
COc1c(O)c(=O)n2c3ccccc3c3ccnc1c32 | x | n | -82 | -77 | n | n
CCOC(=O)C1(CCOc2ccccc2)CCN(Cc2ccc(F)c(OC)c2)CC1 | x | u | n | n | -88 | 6.5µM
O=C(C[n+]1ccc(C(=O)c2ccccc2)cc1)Nc1ccc(C(F)(F)F)cc1 | n | 23µM | n | n | -60 | 16µM
CCOC1=C(C#N)CC2(CC1)c1ccccc1-c1ccccc12 | x | u | n | n | n | 23µM
Nc1ncnc2c1ncn2C1OC(CO)C2OC21 (stereo not drawn) | x | n | n | n | n | n
NC(=O)C1CCN(c2ccc(C(F)(F)F)cc2[N+](=O)[O-])CC1 | n | n | n | n | n | n
CCC(C)CCN1C(Nc2ccccc2)=NC[C@@H]1C (stereo partly drawn) | x | u | n | n | n | 12µM
c1cnn(-c2nc(N3CCOCC3)nc(N3CCOCC3)n2)c1 | n | 6.5µM | n | n | u | 5.8µM
COc1ccc(C2=NO[C@@H]3C(=O)N(C4CCCCC4)C(=O)[C@H]23)cc1OC | n | n | n | n | n | n
Cc1cc(C)c2cccc(N)c2n1 | n | n | n | n | n | n
Cc1ccc2c(c1)sc[n+]2Cc1ccccc1 | n | 13µM | n | n | n | 13µM
COc1ccc(CN2CCNC(=O)C2CC(=O)N2CCCCO2)cc1OC (stereo not drawn) | x | n | n | n | n | n
O=C(CSc1nc2ccccc2s1)NC1CCCC1 | n | n | n | n | n | n
Cc1csc2nc(COC(=O)COc3ccccc3F)cc(=O)n12 | n | n | x | x | x | n
COc1ccc(CC(=O)Oc2cc(C)[nH]c(=O)c2[N+](=O)[O-])cc1 | n | n | n | n | n | n
CCc1ccc(NC(=O)C2CCN(S(=O)(=O)c3ccc4c(c3)NC(=O)C(C)S4)CC2)cc1 (stereo not drawn) | n | 18µM | n | n | n | u
COc1ccc(C)cc1Nc1nc(N)c2cc(OC)c(OC)cc2n1 | n | 4.6µM | u | n | -92 | 23µM
CN(C)c1nc(OCCNC(=O)COc2ccc(Cl)cc2Cl)nc(N2CCOCC2)n1 | n | 14.6µM | n | n | n | 13µM
CNC(=O)C(=O)NCCCN1CCOCC1 | n | n | n | n | n | n
O=c1c2c(n3cnnc3n1-c1ccccc1)-c1ccccc1CC21CCCCC1 | n | u | n | n | n | u
